The text below walks through data of PubChem BioAssay AID1321 (The Scripps Research Institute Molecular Screening Center, 2008).

Where “and” joins values, the source holds several entries; their conditions need not be identical. Equal values may be shown once. In all, about 220,000 compounds went through this assay and about 2,600 (1.2%) were called active.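 Rule for the calls: active = activation above the mean of all tested compounds plus 3 SD, set per screening run (cut at about 8.8% in these data); inactive = the rest.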 Many of the other results were omitted from the sample, so actives are more common in it than they were. Some structures have more than one record in an assay (separate samples or runs), and their calls can disagree.

The target of this test is Wee1-like protein kinase (Homo sapiens) (UniProt P30291). Nature of the test: compounds stabilizing Wee1-luciferase fusion – cell-based, HeLa, Wee1K328M-luciferase, luminescence, primary screen (AID 1321).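 Note: cells exposed to compound for 20 h before luminescence read; 0% = DMSO alone and 100% = MG132 at 30 µM.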 As to conditions: HeLa Luc-Wee1K328M stability, at 5 µM, stronger effect = higher value, 100% = proteasome inhibitor MG132 effect.
With `COc1ccc(NC(=O)C2CCC(CNc3c(N4CCCCC4)c(=O)c3=O)CC2)c(OC)c1` (stereo not given), the reporter increase was 1.06% (inactive).

Regarding `CCC(C)NC(=O)C1c2ccccc2Oc2ccccc21` (stereo not given), the reporter increase was 2.05% (inactive).

In the case of `Nc1scc[n+]1Cc1cccc2cccnc12`, the reporter increase is 4.15% (inactive).

Regarding `Cn1c(=O)c2c(nc(NCc3ccccc3)n2CC(N)=O)n(C)c1=O`, the reporter increase was -2.48% (inactive).

Consider `Cc1cc(Nc2ccc(N3CCOCC3)cc2)c2cccc(C)c2n1`, for which the reporter increase was 1.6% (inactive).

With `C/C(O)=C\c1nc(=O)c2c(C)cc(C)nc2n1-c1ccccc1`, the reporter increase is -1.67% (inactive).

Regarding `O=C(Nc1ccc2nc3n(c(=O)c2c1)CCCCC3)c1ccccc1Cl`, the reporter increase is 0.41% (inactive).

Regarding `COCCN(Cc1cc2cc3c(cc2nc1Cl)OCO3)C(=O)c1cccc(C)c1`, the reporter increase is -2.99% (inactive).

Regarding `CCCS(=O)(=O)N1CCCC(C(=O)N2CCN(c3ccccc3)CC2)C1` (stereo not given), the reporter increase was -1.94% (inactive).

For the molecule `CC1CCC(NC(=O)c2ccc(N3CCCC3=O)cc2)CC1` (stereo not given), the reporter increase was 0.06% (inactive).

On to `COc1ccccc1N1CCN(C(=O)CSc2ncnc3c2cnn3-c2ccc(C)c(C)c2)CC1`, for which the reporter increase was 3.89% (inactive).

With `O=c1cc(CSc2ccccn2)nc(N2CCN(c3ccccc3)CC2)[nH]1`, the reporter increase was 10.3% (active).

As to `CCCC(=O)Nc1nc2ccc(NC(=O)c3cccnc3)cc2s1`, the reporter increase was 3.09% (inactive).

Take `Cc1ccc(Nc2nc(N)nc(CN3CCN(Cc4ccccc4)CC3)n2)cc1Cl`: the reporter increase was 4.72% (inactive).

Consider `CCCC(=O)Nc1ccc2c(c1)nc(CCNC(=O)c1ccco1)n2C`, for which the reporter increase is 1.75% (inactive).

`CC(=O)c1ccc(NC(=O)C2CC(=O)Nc3nc4ccccc4n32)cc1` (stereo not given): the reporter increase was 11.6% (active).

Turning to `Cc1cccc(C2C3=C(CCCC3=O)N=C3c4ccccc4C(=O)C32)c1` (stereo not given), the reporter increase was 2.45% (inactive).

As for `FC(F)(F)Oc1ccc(-c2cn3cccnc3n2)cc1`, the reporter increase is -1.79% (inactive).

As for `CCOc1ccc(CNC(=O)C2CCC(=O)N2C2CCCC2)cc1OC` (stereo not given), the reporter increase was -2.75% (inactive).

Regarding `O=C(Nc1ccc(S(=O)(=O)Nc2nccs2)cc1)c1cccc(S(=O)(=O)N2CCOCC2)c1`, the reporter increase was -2.58% (inactive).

On to `Cc1ccc(S/C(=N\S(=O)(=O)c2ccc(Cl)cc2)c2ccccc2)cc1`, for which the reporter increase is 0.58% (inactive).

For `COc1cc(NC(=O)COc2ccccc2Cl)ccc1NC(=O)C(C)C`, the reporter increase was 9.65% (active).

As for `CN(C(=O)COC(=O)c1cc(-c2ccco2)nc2ccccc12)C1CCS(=O)(=O)C1` (stereo not given), the reporter increase was -1.15% (inactive).

Consider `COC(=O)c1sccc1NC(=S)Nc1ccc(C)cc1`, for which the reporter increase is 2.58% (inactive).

As for `OCCC1CN(Cc2cccc(O)c2)CCN1CCc1ccccc1` (stereo not given), the reporter increase was -3.15% (inactive).

`CCOc1ccc(N2C(=O)CC(N(O)c3ccccc3)C2=O)cc1` (stereo not given): the reporter increase is 7.01% (inactive).

For `CC(C)OC(=O)c1sc2nc3c(cc2c1N)C(=O)CCC3`, the reporter increase was 11.6% (active).

Regarding `Cc1nnc(SCC(=O)N2CCc3ccccc3C2)s1`, the reporter increase is -1.25% (inactive).

For `CN(C)S(=O)(=O)c1cccc(-c2nn(-c3ccccc3)cc2/C=C2\SC(=S)N(CC(=O)O)C2=O)c1`, the reporter increase was -2.5% (inactive).

As to `O=[N+]([O-])/C=C1\CCCCCN1`, the reporter increase is -2.66% (inactive).

Consider `Cc1[nH][nH]c(=O)c1C(c1ccc2c(c1)OCO2)c1c(C)[nH][nH]c1=O`, for which the reporter increase was 1.31% (inactive).

In the case of `NC(=S)N/N=C/c1coc2cc(Cl)ccc2c1=O`, the reporter increase was 7.29% (inactive).

Turning to `Cc1ccc(S(=O)(=O)NC(=O)Nc2nc(-c3ccc(F)c(F)c3)cs2)cc1`, the reporter increase was 7.86% (inactive).

`Cn1c(NN)nc2sc3c(c2c1=O)CCC3`: the reporter increase was 11.1% (active).

Consider `CN(CCN1CCOCC1)Cc1nc(-c2ccc3c(c2)OCO3)no1`, for which the reporter increase was 1.41% (inactive).

For `COc1ccc(NC(=S)Nc2ccccc2Cl)cn1`, the reporter increase is 4.13% (inactive).

For `Cc1ccc(OCC(=O)N/N=C/c2ccncc2)cc1`, the reporter increase is -0.52% (inactive).

On to `O=C(CCl)Nc1ccc(Sc2ccc(NC(=O)CCl)cc2)cc1`, for which the reporter increase is -0.49% (inactive).

`CCN(CC)CCn1c(N)c(S(=O)(=O)c2ccccc2)c2nc3ccccc3nc21`: the reporter increase was 12.4% (active).

In the case of `COc1cccc(-c2nc3cc(C)ccc3o2)c1`, the reporter increase was 1.41% (inactive).

As to `O=C(COC(=O)c1ccc(S(=O)(=O)Nc2ccccc2)cc1)NCC1CCCO1` (stereo not given), the reporter increase was -1.62% (inactive).

In the case of `O=C(COC(=O)c1ccccc1SCC(=O)NC1CCCCC1)NC1CCCCC1`, the reporter increase is 11.2% (active).

For the molecule `COc1cc(CC(=O)N/N=C/c2ccccc2)c([N+](=O)[O-])cc1OC`, the reporter increase is 10.2% (active).

For `CC(C)CNC(=O)/C=C/C(=O)O`, the reporter increase was 31.4% (active) and -2.62% (inactive).

`CCOC(=O)c1c(C)oc2cc(Br)c(OCC(N)=O)cc12`: the reporter increase was 8.52% (inactive).

As for `OCCN1CCN(C(=S)c2ccc(-c3ccccc3)cc2)CC1`, the reporter increase is -3.59% (inactive).

As to `Cc1ccccc1Nc1nc(N)nc(CSc2ccccc2)n1`, the reporter increase was 5.12% (inactive).

With `CCn1c(C(C)C)n[nH]c1=S`, the reporter increase is 18.6% (active).

As for `CCN(CC)c1ccc(NC(=O)c2ccc(Cl)nc2)cc1`, the reporter increase is 10.4% (active).

In the case of `CC(C)Oc1ccc(C(=O)Nc2cc(=O)n(C)c(=O)n2C)cc1`, the reporter increase is 11% (active).

Regarding `C=CCN(C(=O)Nc1ccc2c(c1)nc(C)n2C)c1ccccc1`, the reporter increase was -1.11% (inactive).

For `Cc1ccc(S(=O)(=O)/N=C(/Nc2ccccn2)c2ccc(Cl)cc2)cc1`, the reporter increase is 11.1% (active).

On to `CC(=O)Nc1nc(C)c(-c2csc(Nc3ccc(S(N)(=O)=O)cc3)n2)s1`, for which the reporter increase is -1.97% (inactive).

Consider `CCN(CC)CCNC(=O)CCCCCn1c(=O)[nH]c2cc(C(=O)OC)ccc2c1=O`, for which the reporter increase was -1.39% (inactive).

With `CC(C)=C1SC(N2CCN(c3ccc(C)c(Cl)c3)CC2)=NC1=O`, the reporter increase is -2.39% (inactive).

Turning to `O=C1C(Cc2ccc(O)cc2)NC(=S)N1Cc1ccccc1` (stereo not given), the reporter increase was -2.34% (inactive).

Regarding `NC(=O)Cc1ccc2sc(-c3ccccc3)nc2c1`, the reporter increase is 14.1% (active).

With `O=C(CNCc1cccs1)Nc1cc(S(=O)(=O)N2CCCC2)ccc1Cl`, the reporter increase was 8.84% (active).

As for `CCOc1ncccc1C(=O)OCC(=O)NC1CC1`, the reporter increase was -1.43% (inactive).

As for `Cc1nc2cc(NC(=O)Nc3cccc(F)c3)ccc2n1C`, the reporter increase was -1.84% (inactive).

As for `Cc1c(Br)c([N+](=O)[O-])nn1CC(=O)N1CCN(Cc2ccccc2)CC1`, the reporter increase was 9.26% (active).

In the case of `COc1ccccc1OCCOc1ccc(/C=N/n2cnnc2)cc1`, the reporter increase is 3.34% (inactive).

Take `CCCCCCCCCCCCN1C(=O)CSC1c1cccnc1` (stereo not given): the reporter increase is -0.61% (inactive).

Take `COc1cccc(/C=N/NC(=O)CNC(=O)c2ccc(S(=O)(=O)N3CCOCC3)cc2)c1OC`: the reporter increase is 12.4% (active).

As for `O=C(O)c1cc(Cl)c(Cl)cc1C(=O)Nc1cccc2ncccc12`, the reporter increase is -2.37% (inactive).

Take `Cc1nc2cccnc2nc1C`: the reporter increase was 6.05% (inactive).

As for `N#CCc1ccc(OC(=O)c2cccnc2)cc1`, the reporter increase was -2.7% (inactive).

With `CCOC(=O)C/C(C)=N\Nc1ccc([N+](=O)[O-])cc1[N+](=O)[O-]`, the reporter increase is -1.73% (inactive).

As to `O=C1/C(=C/c2cccs2)SC(=S)N1C1CCS(=O)(=O)C1` (stereo not given), the reporter increase was 2.22% (inactive).

With `COC(=O)CC1=NN(c2ccccc2)C(=O)C1`, the reporter increase was -1.29% (inactive).

For `CC(=O)N(CCCN(C)C)c1nc2ccc(C)cc2s1`, the reporter increase was 1.87% (inactive).

With `CSc1nc2ccc(NC(=O)c3c(F)cccc3F)cc2s1`, the reporter increase was 4.29% (inactive).

As for `CCCC(=O)n1nc(-c2ccccc2)nc1N`, the reporter increase is -0.53% (inactive).

Turning to `CCOc1ccc2nc(Nc3nc4ccc(NC(C)=O)cc4s3)sc2c1`, the reporter increase is 1.97% (inactive).

For `c1ccc(-n2ncc3c(N4CCCC4)ncnc32)cc1`, the reporter increase is 5.02% (inactive).

As to `CCOC(=O)c1c(C)nn(-c2ncccc2NC(=O)CCC(=O)O)c1C`, the reporter increase was -3.19% (inactive).

Regarding `O=C(Nc1cccc2ncccc12)c1ccc(-c2ccc(Cl)cc2Cl)o1`, the reporter increase is 7.64% (inactive).

With `O=C(c1c(Cl)cccc1Cl)N1CCN(c2cccc3[nH]ccc23)CC1`, the reporter increase was 0.73% (inactive).

With `O=C(COC(=O)c1ccc[nH]c1=O)Nc1ccc2c(c1)OC(F)(F)O2`, the reporter increase was 7.03% (inactive).

`CCOc1ccc(CN(Cc2ccco2)S(=O)(=O)c2ccc(-n3cnnn3)c(OC)c2)cc1`: the reporter increase was 1.7% (inactive).

As to `O=C(N/N=C/c1ccco1)c1ccc(C(=O)N/N=C/c2ccco2)o1`, the reporter increase is -0.09% (inactive).

For the molecule `O=C(COc1ccc([N+](=O)[O-])cc1Cl)Nn1cnnc1`, the reporter increase was -0.06% (inactive).

In the case of `Cc1ccc(NC(=S)N/N=C2/CCCc3c(C)cc(C)cc32)cc1`, the reporter increase is -2.2% (inactive).

For `COc1ccc(Br)cc1/C=N/NC(=O)c1cccc(S(=O)(=O)N2CCOCC2)c1`, the reporter increase is 8.21% (inactive).

As to `Cc1cc(C)c2nc(NC(=O)C3CCCO3)sc2c1` (stereo not given), the reporter increase is 9.43% (active).

Regarding `O=C(CCNc1n[nH]c(=O)[nH]c1=O)N/N=C\c1ccc(Br)cc1`, the reporter increase is -1.51% (inactive).

For the molecule `COC(=O)c1ccc(S(=O)(=O)N(CCO)Cc2ccccc2)n1C`, the reporter increase is 0.33% (inactive).

Consider `CCOP(=O)(OCC)C(Nc1ccc([N+](=O)[O-])cc1)c1ccc(Cl)cc1` (stereo not given), for which the reporter increase is 0.66% (inactive).

Regarding `Cc1ccc(-c2nc3ccccc3[nH]2)cc1N`, the reporter increase was 0.78% (inactive).

With `CCOc1cc(C2C(C(=O)OC)=CN(C3CCCC3)C=C2C(=O)OC)cc(Br)c1O`, the reporter increase is 14.3% (active).

Consider `CCCCN(CCCC)CC(O)Cn1c2ccccc2c(=O)c2ccccc21` (stereo not given), for which the reporter increase is 0.32% (inactive).

On to `COc1ccc(Cc2cc(-c3ccc(F)cc3)n[nH]c2=O)cc1`, for which the reporter increase was -0.9% (inactive).

For the molecule `CN(Cc1nc(-c2cnccn2)no1)Cc1n[nH]c2c1CCCCC2`, the reporter increase was -0.67% (inactive).

Take `COc1ccc(O)c(C(=O)c2cnc3onc(C(C)C)c3c2)c1`: the reporter increase is -2.73% (inactive).

Turning to `O=[N+]([O-])c1ccc(N2CCSCC2)cc1O`, the reporter increase is 1.05% (inactive).

Take `O=C(N/N=C/c1ccco1)c1csc2c1CCCC2`: the reporter increase was 9.05% (active).

As to `CCOC(=O)C1CCN(c2c(Nc3cc(C)cc(C)c3)c(=O)c2=O)CC1`, the reporter increase was -2.25% (inactive).

As to `C/C(=N/NC(=O)CN1CCN(S(=O)(=O)c2ccc(Br)cc2)CC1)c1ccncc1`, the reporter increase was 0.47% (inactive).

For the molecule `COC(=O)c1ccccc1NS(=O)(=O)c1ccc2[nH]c(=O)[nH]c2c1`, the reporter increase is -1.86% (inactive).

On to `O=C(NNc1ccccn1)c1ccc(Cl)nc1`, for which the reporter increase was -1.7% (inactive).
